From PubChem BioAssay AID504617 (Sanford-Burnham Center for Chemical Genomics, 2011)
Some of the results follow. A number with no mark means an inactive call. Calls of active or inactive are those of the source.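 The calls were made as follows: active = mean activity change at or below -40%, meaning activation of 40% or more, at 20 µM; inactive = the rest.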

What follows are compounds tested against Apoptotic protease-activating factor 1 (Homo sapiens) (UniProt O14727) (assay: enhancers of apoptosome-driven caspase-3 activity – biochemical, fluorescence, DEVD-Rh110, 20 µM, confirmation (AID 504617)). Settings: reconstituted apoptosome caspase-3 activity, at 20 µM, stronger effect = lower value.
Apoptotic protease-activating factor 1 (Homo sapiens), sequence (O14727 whole entry, looked up): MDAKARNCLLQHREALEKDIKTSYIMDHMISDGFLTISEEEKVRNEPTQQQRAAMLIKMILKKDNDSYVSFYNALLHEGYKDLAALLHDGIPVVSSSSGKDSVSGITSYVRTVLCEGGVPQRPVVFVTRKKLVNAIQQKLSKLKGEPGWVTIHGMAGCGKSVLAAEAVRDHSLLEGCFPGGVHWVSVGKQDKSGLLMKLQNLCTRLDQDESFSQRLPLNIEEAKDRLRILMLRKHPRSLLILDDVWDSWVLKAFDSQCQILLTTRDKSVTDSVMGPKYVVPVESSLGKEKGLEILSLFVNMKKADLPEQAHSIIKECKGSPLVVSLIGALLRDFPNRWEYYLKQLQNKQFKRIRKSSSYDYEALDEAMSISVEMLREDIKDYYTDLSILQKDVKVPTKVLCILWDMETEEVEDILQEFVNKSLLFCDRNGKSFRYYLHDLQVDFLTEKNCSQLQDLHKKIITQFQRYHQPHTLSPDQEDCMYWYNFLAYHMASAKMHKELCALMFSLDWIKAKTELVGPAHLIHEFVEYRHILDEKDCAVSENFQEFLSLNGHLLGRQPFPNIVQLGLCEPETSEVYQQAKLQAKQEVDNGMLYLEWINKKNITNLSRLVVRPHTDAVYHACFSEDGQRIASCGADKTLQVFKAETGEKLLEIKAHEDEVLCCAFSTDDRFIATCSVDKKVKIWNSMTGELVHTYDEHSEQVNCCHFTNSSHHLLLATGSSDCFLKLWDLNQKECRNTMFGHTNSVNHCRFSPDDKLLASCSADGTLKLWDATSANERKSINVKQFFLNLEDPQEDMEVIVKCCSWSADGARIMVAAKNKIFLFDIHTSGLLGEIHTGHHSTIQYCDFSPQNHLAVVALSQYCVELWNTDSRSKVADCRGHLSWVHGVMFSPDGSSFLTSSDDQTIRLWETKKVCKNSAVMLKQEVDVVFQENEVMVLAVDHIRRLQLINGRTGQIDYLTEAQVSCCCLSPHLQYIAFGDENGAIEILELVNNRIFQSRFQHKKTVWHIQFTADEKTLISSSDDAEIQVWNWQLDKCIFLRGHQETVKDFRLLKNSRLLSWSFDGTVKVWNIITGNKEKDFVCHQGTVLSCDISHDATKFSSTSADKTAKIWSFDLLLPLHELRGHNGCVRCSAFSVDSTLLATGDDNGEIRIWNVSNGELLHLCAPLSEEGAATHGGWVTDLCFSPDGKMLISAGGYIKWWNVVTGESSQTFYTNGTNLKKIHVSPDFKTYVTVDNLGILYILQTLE
`COc1ccc(C2CC(c3ccccc3)Nc3ncnn32)cc1` (stereo unspecified) was tested, and the activity change, negative = activation was 8.21%.
In the case of `O=c1[nH]cnc2c1c(-c1ccccc1)cn2-c1ccc(F)cc1`, the activity change, negative = activation was 10.9%.
`Brc1ccc(/C=N/N2CCN(C3c4ccccc4-c4ccccc43)CC2)s1` showed an activity change, negative = activation of 4.14%.
Work on `N#CC1(C#N)C(C(=O)C23CC4CC(CC(C4)C2)C3)C12CCOCC2` (stereo unspecified) yielded an activity change, negative = activation of 6.87%.
In the case of `O=C(Nc1ccccc1F)c1ccccc1-c1ccccc1`, the activity change, negative = activation was 4.47%.
With `CCOCCCNC(=O)c1c[nH]c2cc(C)ccc2c1=O` the activity change, negative = activation was 13.4%.
With `C=CC1=C(C(=O)O)N2C(=O)[C@@H](NC(=O)/C(=N/OCC(=O)O)c3csc(N)n3)[C@H]2SC1` the activity change, negative = activation was -113% (active).
Compound `O=C(Nc1cccc(C(F)(F)F)c1)c1cnccn1` has an activity change, negative = activation of 14.9%.
`COc1ccc2c(c1)CCNC2Cc1ccc(OC)c(O)c1` (stereo unspecified) gave an activity change, negative = activation of 12.2%.
With `COC(CNC(=O)Cn1ncc2ccsc2c1=O)OC` the activity change, negative = activation was 10.8%.
`O=C(CSc1ccc(-c2ccc(-n3cccn3)cc2)nn1)Nc1ccc([N+](=O)[O-])cc1` gave an activity change, negative = activation of 8.16%.
`CC(=O)NC(=S)NNC(=O)c1ccc(Br)cc1` was tested, and the activity change, negative = activation was 17.7%.
`CC1COc2ccccc2N1C(=O)c1cccnc1Cl` (stereo unspecified) was tested, and the activity change, negative = activation was 6.25%.
Work on `Clc1cccc(-c2nc3nc4ccccc4nc3n2Cc2ccco2)c1` yielded an activity change, negative = activation of 21.3%.
Compound `O=C(Nc1cccc(-c2nc3ccccc3[nH]2)c1)c1ccc(C(=O)Nc2cccc(-c3nc4ccccc4[nH]3)c2)cc1` has an activity change, negative = activation of -23.1%.
`CCOc1ccc(N=C2NC(=O)S/C2=C\c2ccc(O)cc2)cc1` gave an activity change, negative = activation of -7.41%.
`Nc1cc(C(F)(F)F)ccc1N1CCOCC1` gave an activity change, negative = activation of 16.7%.
In the case of `O=C(CN1C(=O)C2C3C=CC(C3)C2C1=O)NCCc1ccccc1Cl` (stereo unspecified), the activity change, negative = activation was 10.8%.
Compound `CC(=O)CCC(=O)c1ccc2ccccc2c1` has an activity change, negative = activation of 13.2%.
Work on `O=[N+]([O-])c1ccc2nc(-c3ccccn3)[nH]c2c1` yielded an activity change, negative = activation of 9.21%.
`Cc1ccc(S(=O)(=O)N2CCOCC2)cc1C(=O)NC(=S)N(Cc1ccccc1)C(C)C` showed an activity change, negative = activation of 16.4%.
